An excerpt weighted towards active compounds, which were near 2.2% of everything screened.
PvdQ inh: P. aeruginosa PvdQ acylase inhibitors, primary screen, biochemical, fluorescence, plate reader and imaging, single point; purified PvdQ acylase; inhibition, % at 10 µM; hit rate 0.063% among 340,000; AID 488965, 2010; in the data active = inhibition above about 30%, passing the limit was not always enough;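 note: 0% = vehicle neutral wells and 100% = reference inhibitor wells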
miR-122 sensor: miR-122 Renilla sensor signal increase in Huh7, primary screen, miR-122 inhibitor project, cell-based, single point, plate reader. Huh7 miR-122 Renilla luciferase sensor, 48 h; neutral wells = 0, positive control = 100. activation (reporter increase), % at 12.5 µM. hit rate 0.3% among 340,000. AID 602342, 2012;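 active = mean replicate activation score at least 90 and every replicate individually at or above 90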;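 note: higher luciferase means less miR-122 activity so hits act as miR-122 inhibitors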
DENV2 CPE: inhibitors of DENV2 cytopathic effect, primary screen, cell-based, plate reader, single concentration; DENV2-infected cells, cytopathic effect rescue; CPE inhibition, % at 9.99 µM; hit rate 1.7% among 350,000; AID 651640, 2012; in the data active = CPE inhibition above about 20%, passing the limit was not always enough; tested in BHK-21 cells;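 note: 0% = median of neutral control wells and 100% = median of positive control wells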
Statin myotox sup: suppressors of statin myotoxicity in C2C12 myotubes, primary screen, cell-based, single point, plate reader. C2C12 myotubes + simvastatin, ATP luminescence, 48 h; scaled: DMSO 0, geranylgeraniol control 100. rescue of ATP level, % at 7.49 µM. hit rate 0.78% among 330,000. AID 602340, 2012;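 active = mean ATP rescue above about 67%, or every replicate alone reaching that limit, limit read from the data, passing the limit was not always enough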;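 note: myotubes were challenged with 10 µM simvastatin during compound exposure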
PGC1a acetyl inh: inhibitors of PGC1a acetylation signal, primary screen, cell-based, U2OS, AlphaScreen, inhibitor mode; AlphaScreen anti-acetyl-lysine; with virally co-expressed GCN5 acetyltransferase; hit rate 0.17% among 350,000; inhibition, % at 15.6 µM;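 active = every replicate shows inhibition of at least 40%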;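 note: 0% = neutral control wells and 100% = positive control wells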
* hit, by the source's call; ? = inconclusive; / = not tested or not shown; ! = not active in a repeat; [ ] = remark or other dose.

SMILES	PvdQ inh	miR-122 sensor	DENV2 CPE	Statin myotox sup	PGC1a acetyl inh
CO[C@H]1CN(C)C(=O)c2ccc(NC(=O)Nc3cccc(Cl)c3)cc2OC[C@H](C)NC[C@@H]1C	/	9[16.7 µM]	-11	-77	2
O=C(c1ccccn1)N1C[C@@H]2[C@H](c3ccccc31)[C@@H](CO)N2C(=O)CC1CC1	/	-17[16.7 µM]	/	-5	4
CN1c2ccc(-c3cccc(F)c3)cc2[C@H]2[C@H](CCN2C(=O)Cc2cccnc2)[C@H]1CO	/	-3[16.7 µM]	113*	9	4
COc1ccc(CC2C(=O)NC(C)C(=O)N(C)C3Cc4ccc(cc4)Oc4cc(ccc4O)CC(C(=O)NC(C)C(=O)NC(C)C(=O)N2C)N(C)C3=O)cc1 (stereo not given)	-16	-7	?	/	70*
O=C(N[C@H]1C=C[C@H](CC(=O)N2CCOCC2)O[C@@H]1CO)c1cccc(F)c1	/	-11[16.7 µM]	15	0	-28
C[C@@H]1CN([C@@H](C)CO)C(=O)Cc2cc(NC(=O)C3CCCCC3)ccc2O[C@H]1CN(C)Cc1ccc(C(F)(F)F)cc1	/	-14[16.7 µM]	9	35	4
CCC/C(C#CCCN1C(=O)c2ccccc2C1=O)=C1/c2ccccc2C(=O)N1c1ccccc1	-8	-4	79*	8	-11
CC(=O)N1[C@@H]2Cn3c(ccc(-c4ccccc4)c3=O)[C@H]1[C@@H](C(=O)NC1Cc3ccccc3C1)[C@@H]2CO	/	4[16.7 µM]	/	11	/
C[C@@H]1CN([C@H](C)CO)C(=O)c2cc(NC(=O)Nc3ccc(F)cc3)ccc2O[C@@H](C)CCCCO[C@H]1CN(C)S(=O)(=O)c1cccs1	/	-5	47*!	141*!	-7
O=C1CCCn2cc(nn2)COC[C@H](Cc2ccccc2)N1	/	/	16	/	/
O=C(CCCCCCCC(=O)NNC(=O)Nc1ccccc1)NNC(=O)Nc1ccccc1	3	/	115*	/	/
CC(C)Cc1nc2oc3c(N4CCN(CCO)CC4)ncnc3c2c2c1CCCC2	-10	-5	/	7	-5
CN1C(=O)c2cc(NC(=O)NC3CCCC3)ccc2OC[C@@H]2O[C@H](CC(=O)O)CC[C@H]21	/	32[16.7 µM]	57*	-42	-7
COc1ccc(N=Cc2sc(O)c3ccccc23)cc1	1	-2	/	180*	-16
Cc1noc(C)c1S(=O)(=O)Nc1ccc2c(c1)CC(=O)N([C@@H](C)CO)C[C@H](C)[C@H](CN(C)Cc1ccc(-c3ccccc3)cc1)O2	/	8[16.7 µM]	20	-5	6
COc1ccc(NC(=O)CN(C)CCOc2ccc(Cl)cc2)cc1OC	-16	9	47*	1	-8
O=S(=O)(N[C@H]1CC[C@@H](CCn2cc(-c3ccccn3)nn2)O[C@@H]1CO)c1cccc(F)c1	/	/	0	-4	1
CNC[C@H]1Oc2ccc(NC(=O)CCC(F)(F)F)cc2CC(=O)N([C@H](C)CO)C[C@@H]1C	/	-1[16.7 µM]	-12	6	2
COc1ccc(NC(=O)N(C)C[C@H]2Oc3ccc(NS(=O)(=O)c4ccc(C)cc4)cc3C(=O)N([C@H](C)CO)C[C@@H]2C)cc1	/	5[16.7 µM]	/	11	-9
Cc1noc(C)c1NC(=O)N(C)C[C@H]1Oc2c(NC(=O)c3ccc(-c4nccs4)cc3)cccc2C(=O)N([C@@H](C)CO)C[C@H]1C	/	-4[16.7 µM]	24*	18	-4
C[C@@H]1CN([C@H](C)CO)C(=O)Cc2cc(NS(=O)(=O)c3cn(C)cn3)ccc2O[C@H]1CN(C)C(=O)Nc1ccc2c(c1)OCO2	/	18[16.7 µM]	1	7	3
Fc1cccc(CN2C[C@@H]3N[C@H](C2)[C@@H]3c2ccc(-c3cccc(F)c3)cc2)c1	/	/	-30	/	99*
CCS(=O)(=O)Nc1ccc2c(c1)C(=O)N(C)C[C@@H](OC)[C@@H](C)CN(C(=O)NC(C)C)[C@H](C)CO2	/	-2[16.7 µM]	-7	-7	3
O=C(C1CC1)N1C[C@@H]2[C@H](c3ccccc31)[C@@H](CO)N2S(=O)(=O)c1ccccc1	/	40[16.7 µM]	-5	0	-5
C[C@H]1CN([C@@H](C)CO)C(=O)CCCn2nncc2CO[C@@H]1CN(C)C(=O)C1CC1	/	2[16.7 µM]	-3	0	6
SMILES	PvdQ inh	miR-122 sensor	DENV2 CPE	Statin myotox sup	PGC1a acetyl inh
O=C(Nc1ccc(-c2csc(Nc3cccc(C(F)(F)F)c3)n2)cc1)c1cc([N+](=O)[O-])cc(C(F)(F)F)c1	-9	3	135*	4	-13
COc1ccc(-c2nc3ccccn3c2NC2CCCCC2)cc1SC1CCCCC1	-17	115*	-17	-18	-8
Cc1cccc(OCC(=O)Nc2cc(C)on2)c1	-7	2	/	122*	-16
CC1=CC(C)(C)Nc2ccccc21	-12	-7	28*	3	5
O=C(Nc1ccc(NC(=O)c2cccc([N+](=O)[O-])c2)cc1)c1cccc([N+](=O)[O-])c1	2	-5	-4	-10	-3
C[C@H](CO)N1C[C@H](C)[C@@H](CN(C)C(=O)Nc2ccc(C(F)(F)F)cc2)Oc2ccc(NC(=O)CCC(F)(F)F)cc2CC1=O	/	7[16.7 µM]	1	-22	-2
COC(=O)[C@@]12C[C@@H](CC(=O)NCc3ccc(OC)c(OC)c3)C(=O)N(Cc3ccco3)C1=CCC(C)(C)C2	/	/	22*	/	/
O=C(CSc1nnc(-c2cc3ccccc3cc2O)n1Cc1ccco1)c1ccc(F)cc1	-9	231*	/	28	-15
COc1ccc2c3c([nH]c2c1)[C@@H](CO)N(C(=O)CN(C)C)CC31CN(Cc2ccccc2)C1	/	/	39*	/	-20
O=C(C[C@@H]1C[C@@H]2c3cc(NS(=O)(=O)c4ccc(F)cc4)ccc3O[C@@H]2[C@H](CO)O1)NCc1ccc(-c2ccccc2)cc1	/	26[16.7 µM]	-2	-146	-6
O=S(=O)(Nc1ccc2c(c1)OCCO2)c1ccc(F)c(F)c1	-7	-1	-7	-9	/
N#Cc1ccc(-c2ccc(C3[C@H]4CNC[C@@H]3N4C(=O)NC3CCCC3)cc2)cc1 (stereo not given in full)	/	/	-6	/	/
COC(=O)c1ccc(COc2ccc(/C=N/N3CCN(C)CC3)cc2)cc1	-16	/	-2	/	1
C[C@@H]1CN([C@H](C)CO)C(=O)Cc2cc(NC(=O)Nc3ccc(F)cc3)ccc2O[C@H]1CN(C)Cc1ccc(-c2ccccc2)cc1	/	-6[16.7 µM]	-1	48	4
